Rows were chosen to be rich in hits. Some 8% of all compounds tested hit in one or more screens of this group.
Coupling enz – qHTS Assay for Inhibitors of Fructose-1,6-bisphosphate Aldolase from Giardia Lamblia: Coupling assay counterscreen; coupling enzyme system counterscreen, AmpLite Red fluorescence; activity change, negative = inhibition, % at 58.2 µM, hits read low; hit rate 0.67% among 290,000; AID 2472, 2010; in the data active = activity change below about -30%
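Fluorescence at 525 nm excitation and 598 nm emission measured inhibition of the coupled detection system without aldolase. Compounds (at 57.5 uM final) were preincubated 10 min at room temperature with coupling enzyme reagent before a 20 min substrate/AmpLite Red step.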
Gal4-VP16 FLuc – VP16 counterscreen qHTS for inhibitors of ROR gamma transcriptional activity | Drosophila S2 Gal4-VP16 UAS-luciferase, luminescence, 20 h | Potency, µM (doses to about 53.6 µM), without a hit: at the highest dose activity, negative = inhibition, usual class: inhibitors | hit rate 3.5% among 310,000;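 note: Gal4-VP16 expression switched on by copper sulfate through the metallothionein promoter; potency is the fitted concentration of half-maximal effect; nearly all actives have a fitted effect of over 50% in size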
RORgamma inh – qHTS for inhibitors of ROR gamma transcriptional activity; hit rate 5.4% among 310,000; Potency, µM (top dose mostly 53.6 µM), without a hit: top-dose activity change, negative = inhibition, most hits filed as inhibitors; Nuclear receptor ROR-gamma (Mus musculus), P51450; Drosophila S2 Gal4-RORgamma UAS-luciferase reporter, 20 h; note: potency is the fitted concentration of half-maximal effect; nearly all actives have a fitted effect of over 60% in size
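Schneider cells (Drosophila), stable Gal4 DBD–ROR gamma + UAS-luc; 1 hr cmpd preincubation; Cu2+ induction 700 uM final; 20 hr ambient; luminescence.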
ELG1 repair inh – qHTS screen for small molecules that inhibit ELG1-dependent DNA repair in human embryonic kidney (HEK293T) cells expressing luciferase-tagged ELG1 | Potency, µM (titrated, usually from 46.1 µM), for inactives: at the highest dose activity change, negative = inhibition, hits mostly inhibitors | AID 504467, 2011 | hit rate 2.3% among 330,000 | HEK293T ELG1-luciferase reporter, luminescence, 16 h; DNA damage induced by 5-fluorouridine; note: potency is the fitted concentration of half-maximal effect; nearly all actives have a fitted effect of over 55% in size
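Reporter activity after DNA damage by 5-fluorouridine is monitored. Compound-treated cells incubate 16 hr at 37 °C, then ONE-Glo is added for 30 min before luminescence reading.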
TSHR antagonist – Antagonists of the Thyroid Stimulating Hormone Receptor: HTS campaign. Thyrotropin receptor (Homo sapiens), P16473. TSHR-expressing cells, TSH-stimulated cAMP HTRF, 2 h; hits give low values. activity change, negative = inhibition, % at 11.5 µM. hit rate 0.2% among 330,000. AID 504810, 2011;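 active = activity change below a set negative limit, meaning inhibition stronger than a set level, cut at about -70% in these data; inconclusive = activity change between two set negative limits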
Target sequence (P16473 whole entry, looked up): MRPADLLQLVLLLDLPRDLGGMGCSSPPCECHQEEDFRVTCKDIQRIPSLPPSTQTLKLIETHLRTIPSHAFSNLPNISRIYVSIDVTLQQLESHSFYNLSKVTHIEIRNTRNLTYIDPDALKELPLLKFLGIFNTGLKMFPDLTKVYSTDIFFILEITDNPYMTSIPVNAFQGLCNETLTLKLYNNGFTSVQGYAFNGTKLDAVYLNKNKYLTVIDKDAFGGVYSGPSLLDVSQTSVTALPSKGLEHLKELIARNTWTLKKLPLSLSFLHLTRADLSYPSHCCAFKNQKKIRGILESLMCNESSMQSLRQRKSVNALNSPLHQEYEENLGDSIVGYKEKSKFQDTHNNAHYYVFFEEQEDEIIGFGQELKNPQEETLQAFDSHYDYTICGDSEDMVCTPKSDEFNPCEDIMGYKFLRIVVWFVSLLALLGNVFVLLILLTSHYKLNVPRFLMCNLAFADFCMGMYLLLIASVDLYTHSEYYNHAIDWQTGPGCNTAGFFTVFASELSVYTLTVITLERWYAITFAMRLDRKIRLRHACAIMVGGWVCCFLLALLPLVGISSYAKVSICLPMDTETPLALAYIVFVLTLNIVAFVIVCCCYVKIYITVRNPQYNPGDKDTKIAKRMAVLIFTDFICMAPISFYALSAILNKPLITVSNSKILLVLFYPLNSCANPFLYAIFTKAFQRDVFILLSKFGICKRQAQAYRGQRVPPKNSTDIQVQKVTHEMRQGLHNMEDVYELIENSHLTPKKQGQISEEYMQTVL
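TSHR-expressing cells, 200/well, pre-treated with compound, then stimulated with EC80 TSH (4nM final) for 2 hours at 37 deg C. cAMP measured by competitive HTRF: anti-cAMP cryptate antibody in lysis buffer plus cAMP-d2, read after 30 minutes at room temperature.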
Starred values were filed as active, the others as inactive; ? = inconclusive; . = no result given; [ ] = remark or other dose. Unless noted, calls come from the whole dose curve; as a rule, active = well fitted curve in the direction sought with a large enough effect; inconclusive = small, poorly fitted or top-dose-only effect, or another doubt; inactive = no such curve, though single readings can be large; an effect the other way counts as inactive or inconclusive. % is set by controls: 0 for no effect and ±100 for the full control effect.

SMILES	Coupling enz	Gal4-VP16 FLuc	RORgamma inh	ELG1 repair inh	TSHR antagonist
COc1ccc(C2NS(=O)(=O)OCC2C)cc1 (stereo unspecified)	0	0%	2%	-18%	3
O=C(Nc1ccccc1C(=O)Nc1ccccn1)c1ccccc1F	-2	21%	?	-22%	7
COC(=O)c1sc2nc(C)cc(C)c2c1N	-6	-1%	-20%	?	-4
Cc1cc(Cl)ccc1OCC(=O)NNC(=O)c1cccnc1	.	-7%	-9%	0%	16
COCCCNC(=O)c1ccc2c3c(onc13)-c1ccccc1C2=O	-32*	?	6%	?	5
CCOc1ncccc1C(=O)OCC(=O)N1CCN(S(=O)(=O)c2ccc(Cl)cc2)CC1	4	-11%	3%	2%	7
O=C(CCCn1c(=S)[nH]c2ccsc2c1=O)Nc1ccc2c(c1)OCCO2	-1	?	11µM*	?	-4
CCN(Cc1ccccc1)C(=O)CCS(=O)(=O)c1ccc2c(c1)n(C)c(=O)c(=O)n2C	2	1%	-31%	3%	3
COc1cc(C(=O)Nc2ccc(-c3nc4cc(C)ccc4o3)c(O)c2)cc(OC)c1OC	-5	-22%	3.5µM*	?	-41
CCCCSCCCNC(=S)Nc1ccccc1C	0	?	2.5µM*	?	-5
OC1CCN(c2c3c(nc4cc(-c5ccc(Cl)cc5)nn24)CCC3)CC1	1	-9%	-8%	18µM*	-12
CC(=O)N1c2ccc(S(=O)(=O)N3CCC(C(=O)Nc4cccc(Cl)c4)CC3)cc2CC1C (stereo unspecified)	-1	11µM*	-31%	?	-18
CC(C)Oc1ccc(CCC(=O)N/N=C/c2ccncc2)cc1	4	-6%	20µM*	-7%	2
CC(C)(C)N(Cc1ccccc1)C(=O)COC(=O)CN1C(=O)NC2(CCCC2)C1=O	2	-6%	2%	?	7
CCC1=NN(C(=O)c2ccc([N+](=O)[O-])cc2)C(O)(c2ccccc2)C1 (stereo unspecified)	8	?	-35%[1.91 µM]	?	-10
Cn1c(=O)c2c(nc(N/N=C/c3cccnc3)n2Cc2ccccc2)n(C)c1=O	1	-15%	38%	?	-13
COc1ccc(OC)c(/C=C/C(=O)OCC(=O)N2C(C)CCCC2C)c1 (stereo unspecified)	.	.	.	21µM*	-12
CCCNC(=O)NCCc1c(C)[nH]c2ccccc12	-1	-1%	0%	-5%	-11
Fc1cc(F)cc(NC(=S)Nc2ccccc2N2CCOCC2)c1	4	4%[10 µM]	13µM*	-10%	-5
CCCc1ccc(O)c(N=Cc2cc(Br)cc(OCC)c2O)c1	-5	13µM*	7.1µM*	?	-1
O=C(O)CNC(=S)N(Cc1ccccc1)Cc1ccccc1F	18	1%	11%	18%	-7
O=C(Nc1nc(-c2ccccn2)cs1)C1CC1	0	?	16µM*	?	-10
CCOc1ccc(CCNC(=O)CCS(=O)(=O)c2ccc(Cl)cc2)cc1OCC	.	-5%	-2%	0%	9
O=C(NN1C(=O)/C(=C/c2cccs2)SC1=S)c1ccncc1	15	11%	-5%	4.1µM*	-5
COc1ccc(NC(=O)c2[nH]c(C)c(C(C)=O)c2C)cc1Cl	1	4%	?	?	2
SMILES	Coupling enz	Gal4-VP16 FLuc	RORgamma inh	ELG1 repair inh	TSHR antagonist
COc1ccc(NC(=O)c2c(NC(=O)CNCc3ccco3)sc3c2CCC3)cc1	-1	?	-73%	?	.
COc1ccc(C2CCCN2C(=S)Nc2ccc(C)c(C)c2)cc1OC (stereo unspecified)	-1	?	13µM*	26µM*	-13
S=c1[nH]ccn1-c1cccc(Cl)c1	0	?	13µM*	2%	6
CCOc1ccc(CC2S/C(=N/N=C/c3ccco3)NC2=O)cc1 (stereo unspecified)	-3	-12%	?	17%	19
NCC(=O)N[C@@H](CCCN=C(N)N)C(=O)NCC(=O)N[C@@H](CC(=O)O)C(=O)N[C@@H](CC(N)=O)C(=O)N1CC[C@@H](C(=O)O)C1	0	-1%	-1%	.	.
COc1ccc(-c2nc(CSCC(=O)NC3CCCc4ccccc43)c(C)o2)cc1OC (stereo unspecified)	-7	7%	-16%	16µM*	-6
Cc1cccc(N=Cc2[nH]c3ccc(Br)c(Cl)c3c2O)c1	-33*	?	-18%	?	11
Cc1noc(C)c1-c1ccc2ncnc(NCc3ccco3)c2c1	-1	-8%	-1%	.	.
CSCCC(NC(=O)c1ccccc1)C(=O)N/N=C(\C)Cc1ccccc1 (stereo unspecified)	.	1%	13%	16%	1
Cc1ccc2[nH]c(=O)c(CN(CCCN3CCOCC3)C(=O)Nc3cccc(Cl)c3)cc2c1	1	?	24%	?	8
O=C(c1ccccc1O)N1N=C(c2ccccc2)CC1(O)C(F)(F)F (stereo unspecified)	0	?	8.9µM*	?	-1
Cc1ccc(CNC(=O)C2CCN(C(=O)Nc3ccc(C)cc3)CC2)cc1	6	8%	25%	-2%	-36
CCOC(=O)c1cnc2ccccc2c1Nc1ccc2c(c1)OCCO2	-7	?	11µM*	?	17
CC(C)CN(CC(C)C)C(=O)c1cc(S(=O)(=O)N2CCCCC2)c[nH]1	.	3%	1%	-5%	-4
CCCCC#Cc1cncc(C(=O)N/N=C/c2cccc(OC)c2)c1	-1	?	11µM*	?	-12
CCn1c(=S)[nH]c2cc(Cl)ccc21	-4	25µM*	5.6µM*	?	20
Cc1nccc(-c2cccc(N/N=C(\C#N)C(=O)c3ccccc3)c2)n1	5	-26%	?	15µM*	-38
Cc1ccsc1/C=N/NC(=O)c1nnn(-c2nonc2N)c1CSc1ccccc1	1	4µM*	2.5µM*	?	15
Cc1nn(S(=O)(=O)c2ccc(Br)cc2)c(C)c1S(=O)(=O)N1CCOCC1	.	5%	-13%	?	0
O=C(N/N=C/c1cccs1)c1cccc(NC(=O)c2ccc(Cl)cc2)c1	4	13µM*	10µM*	-29%	2
CCc1noc(C)c1C(=O)N1CCCC(N2CCN(c3cccc(Cl)c3)CC2)C1 (stereo unspecified)	.	-5%	20%	-16%	5
NC(=O)N=Nc1c(O)n(Cc2ccccc2)c2ccc(Br)cc12	-5	-7%	?	-3%	-5

Screens as filed in PubChem.
